hgDAF-12 ag = hgDAF-12 agonism, primary luciferase screen | activation, % at 6.8 µM | 370,000 compounds, 1.8% hits | AID 687014 | HEK293 GAL4-hgDAF12 UAS-luciferase reporter, agonist luminescence; normalized to butyrate control;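 active means activation above a cutoff set at the mean of all screened compounds plus 3 SD, cut at about 10% in these data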;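 further: 0% = DMSO wells and 100% = sodium butyrate wells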
hcDAF-12 act = activators of H. contortus DAF-12 nuclear receptor | HEK293 hcDAF-12 lit1-tk-luc reporter, luminescence; 0% DMSO, 100% Δ7-dafachronic acid | activation, % at 6.8 µM | 370,000 compounds, 1.4% hits | AID 652067;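 active means activation above the mean of all tested compounds plus 3 SD, cut at about 5.5% in these data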;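 further: 100% = response to 3 µM Δ7-dafachronic acid high control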
GAA850 FXN act = frataxin GAA850 promoter activation. HEK293 lucGAA850 FXN promoter luciferase reporter, 24 h; percent of 10 µM SAHA response. activation, % at 6 µM. 360,000 compounds, 0.56% hits. AID 540364;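 active means activation above the average of all compounds screened plus 3 SD, cutoff fixed separately per campaign, cut at about 7.5% in these data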;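 further: 0% = DMSO wells and 100% = 10 µM SAHA wells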
DAX1 inh-1 = DAX1 (NR0B1) inhibition, primary screen | AID 652010 | HEK293T StAR-luciferase reporter, SF-1/DAX-1 repression relief | 370,000 compounds, 1.1% hits | inhibition, % at 6.8 µM;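 active means inhibition above the mean over all tested compounds plus 3 SD, cut at about 3.6% in these data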;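 further: 0% = DAX-1 cells with DMSO and 100% = cells lacking DAX-1 with DMSO; higher inhibition means more luminescence from relief of DAX-1 repression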
DAX1 inh-2 = inhibits human nuclear receptor DAX1; HEK293 Gal4-DAX1 luciferase reporter, luminescence; 340,000 compounds, 0.99% hits; inhibition, % at 6.75 µM; P51843;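 active means inhibition above the mean over all tested compounds plus 3 SD, cut at about 4.2% in these data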;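 further: 0% = DAX1-transfected cells with DMSO and 100% = empty-vector control cells with DMSO; inhibition shows as a rise in luminescence from relieved DAX1 repression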
Target sequence (P51843 207-470 limits assumed): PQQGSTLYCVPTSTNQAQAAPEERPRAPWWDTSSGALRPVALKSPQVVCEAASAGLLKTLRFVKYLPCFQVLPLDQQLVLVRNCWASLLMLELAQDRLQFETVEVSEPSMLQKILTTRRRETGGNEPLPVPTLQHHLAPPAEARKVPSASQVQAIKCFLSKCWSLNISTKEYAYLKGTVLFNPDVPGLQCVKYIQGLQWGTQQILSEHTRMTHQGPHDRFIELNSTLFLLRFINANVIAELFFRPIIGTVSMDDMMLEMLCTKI
ssDAF12 agonist = activates DAF-12 receptor from parasite S. stercoralis; activation, % at 6.8 µM; 370,000 compounds, 1% hits; HEK293 ssDAF-12/GRIP1 lit1-tk-luc reporter, luminescence; % of 3 µM dafachronic acid response; AID 652126;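 active means activation above the mean over all tested compounds plus 3 SD, cut at about 0.9% in these data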;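 further: 0% = DMSO-only wells and 100% = 3 µM delta7-dafachronic acid wells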
Starred values were filed as active, the others as inactive. Only some compounds are listed: those with a hit (about 4.5% of all), similar ones and a draw of the others.

Screening CC(C)(C)OC(=O)n1ccc2ccc(-c3ccc4cc[nH]c4c3)cc21 returned hgDAF-12 ag 10, hcDAF-12 act -3, DAX1 inh-1 0 and ssDAF12 agonist -1.
CCN(C[C@H]1N[C@@](CC)(C(=O)OC)[C@H]2C(=O)N(Cc3ccccc3)C(=O)[C@@H]12)S(=O)(=O)c1ccc(C(C)(C)C)cc1 was read as hgDAF-12 ag 0, hcDAF-12 act 2, GAA850 FXN act 5, DAX1 inh-1 2, DAX1 inh-2 1 and ssDAF12 agonist -1.
Screening O=C(CSc1nnc(-c2ccccc2)n1-c1ccccc1)NN=C/C=C\c1ccccc1[N+](=O)[O-] returned hgDAF-12 ag -3, hcDAF-12 act -2, DAX1 inh-1 -1 and ssDAF12 agonist -2.
O=C(CC1NCCc2ccccc21)Nc1ccccc1 (stereo unspecified) was read as hgDAF-12 ag 3, hcDAF-12 act 5, GAA850 FXN act 6, DAX1 inh-1 2, DAX1 inh-2 2 and ssDAF12 agonist 0.9*.
`COc1ccccc1N1CCN(C(=O)c2cc3ccccc3[nH]2)CC1` gave hgDAF-12 ag -1, hcDAF-12 act 0, GAA850 FXN act -2, DAX1 inh-1 2, DAX1 inh-2 -2 and ssDAF12 agonist -1.
For Cc1cc(Nc2cc(Cl)cc(Cl)c2)cc(=O)n1-c1cc(Cl)cc(Cl)c1 the results were hgDAF-12 ag -2, hcDAF-12 act -1, DAX1 inh-1 0 and ssDAF12 agonist -1.
COc1ccccc1CNC(=O)CN1C(=O)c2ccccc2S1(=O)=O was read as hgDAF-12 ag 1, hcDAF-12 act 3, GAA850 FXN act -1, DAX1 inh-1 0, DAX1 inh-2 4.5* and ssDAF12 agonist -1.
Screening O=c1c2c(nc3cc(-c4ccc(Cl)cc4)[nH]n13)CCS2 returned hgDAF-12 ag 11*, hcDAF-12 act 4, GAA850 FXN act 5, DAX1 inh-1 3, DAX1 inh-2 3 and ssDAF12 agonist 0.
For COc1ccc(CCNC(=O)CSc2nc3[nH]ncc3c(=O)n2-c2ccc(C)c(Cl)c2)cc1OC the results were hgDAF-12 ag 0, hcDAF-12 act 2, GAA850 FXN act -4, DAX1 inh-1 -3, DAX1 inh-2 1 and ssDAF12 agonist 1.8*.
COC(=O)[C@H](CC(C)C)N(CCc1cn(Cc2ccc(C)cc2)nn1)S(=O)(=O)c1ccc(F)cc1Br was read as hgDAF-12 ag 1, hcDAF-12 act -2, DAX1 inh-1 0 and ssDAF12 agonist -2.
For CC1CCc2nc(NC(=O)C3CCCO3)sc2C1 (stereo unspecified) the results were hgDAF-12 ag 12*, hcDAF-12 act 6.5*, GAA850 FXN act 1, DAX1 inh-1 3.7*, DAX1 inh-2 1 and ssDAF12 agonist 1.
`CC(=O)N1CCc2cc(S(=O)(=O)NC3CCN(C(=O)OCc4ccccc4)CC3)ccc21` gave hgDAF-12 ag -6, hcDAF-12 act -6, DAX1 inh-1 -4 and ssDAF12 agonist -2.
Screening Cc1cc(=O)[nH]c(N/N=C/c2sccc2C)n1 returned hgDAF-12 ag 4, hcDAF-12 act 4, GAA850 FXN act 4, DAX1 inh-1 1, DAX1 inh-2 0 and ssDAF12 agonist 0.
COCC(=O)N(C)[C@H]1C[C@H]2c3[nH]c4cccc(-c5cccc(F)c5)c4c3CCN2C(=O)[C@H]1[C@H](C)O was read as hgDAF-12 ag -6, hcDAF-12 act 2, DAX1 inh-1 0 and ssDAF12 agonist -1.
Screening CC1CCC2(CCC(=O)N2CCCOC(=O)NC(C)(C)C)CC1 (stereo unspecified) returned hgDAF-12 ag -4, hcDAF-12 act -2, DAX1 inh-1 -1 and ssDAF12 agonist -1.
`Fc1ccc(-n2c(-c3ccc4ccccc4n3)n[nH]c2=S)cc1` gave hgDAF-12 ag 1, hcDAF-12 act 2, GAA850 FXN act 3, DAX1 inh-1 0, DAX1 inh-2 6.3* and ssDAF12 agonist 0.
`O=C(NCc1cccnc1)c1nn2cccnc2c1Cl` gave hgDAF-12 ag 1, hcDAF-12 act 1, GAA850 FXN act 2, DAX1 inh-1 1, DAX1 inh-2 5.0* and ssDAF12 agonist -1.
Cc1occc1-c1nnc(SCC(=O)Nc2ccccn2)n1-c1ccccc1 was read as hgDAF-12 ag 2, hcDAF-12 act -3, DAX1 inh-1 0 and ssDAF12 agonist 0.
Screening O=S1(=O)CCN2N=C(C3CC3)SC2=N1 returned hgDAF-12 ag 0, hcDAF-12 act -1, GAA850 FXN act 0, DAX1 inh-1 0, DAX1 inh-2 6.2* and ssDAF12 agonist -2.
Screening COc1ccc(CCNC(=O)COC(=O)c2cc3ccccc3oc2=O)cc1OC returned hgDAF-12 ag 3, hcDAF-12 act 4, GAA850 FXN act -1, DAX1 inh-1 -1, DAX1 inh-2 0 and ssDAF12 agonist 1.4*.
CC(=O)Nc1ccc(NC(=O)c2c(C)nn(Cc3ccccc3)c2Cl)cc1 was read as hgDAF-12 ag 1, hcDAF-12 act -1, GAA850 FXN act 2, DAX1 inh-1 0, DAX1 inh-2 -1 and ssDAF12 agonist -1.
For O=C1N=c2ccccc2=C1c1sc(=S)n(NC(=O)c2ccccc2)c1O the results were hgDAF-12 ag 2, hcDAF-12 act 3, GAA850 FXN act 2, DAX1 inh-1 1, DAX1 inh-2 0 and ssDAF12 agonist 1.0*.
Oc1[nH]c2ccccc2c1N=Nc1ccc(F)cc1 was read as hgDAF-12 ag 12*, hcDAF-12 act 4, GAA850 FXN act 5, DAX1 inh-1 2, DAX1 inh-2 2 and ssDAF12 agonist 1.
For O=C(O)CCn1c(=O)sc2ccccc21 the results were hgDAF-12 ag 1, hcDAF-12 act -1, GAA850 FXN act -1, DAX1 inh-1 -1, DAX1 inh-2 0 and ssDAF12 agonist -1.
For O=C(/C=C/c1ccc2c(c1)OCCCO2)c1ccccc1O the results were hgDAF-12 ag 11*, hcDAF-12 act 2, GAA850 FXN act 2, DAX1 inh-1 2, DAX1 inh-2 3 and ssDAF12 agonist 0.
For Cc1ccccc1C(=O)NC1CCCCN(Cc2cccc(F)c2)C1=O (stereo unspecified) the results were hgDAF-12 ag -1, hcDAF-12 act 2, DAX1 inh-1 0 and ssDAF12 agonist -1.
`CCCC(=O)Nc1nc2ccc(C(=O)OCC)cc2s1` gave hgDAF-12 ag 4, hcDAF-12 act 0, GAA850 FXN act 4, DAX1 inh-1 0, DAX1 inh-2 3 and ssDAF12 agonist -1.
Screening COCCCNC(=O)CC1C[C@H](C(=O)N2CCOCC2)[C@@]2(C)c3[nH]c4ccc(OC)cc4c3CCN2C1=O (stereo partly specified) returned hgDAF-12 ag 3, hcDAF-12 act 2, GAA850 FXN act 0, DAX1 inh-1 4.1*, DAX1 inh-2 -1 and ssDAF12 agonist -1.
`COc1ccc(-n2nc(C(=O)NCC(=O)N3CCCC3)c3ccccc3c2=O)cc1` gave hgDAF-12 ag 2, hcDAF-12 act 2, GAA850 FXN act -1, DAX1 inh-1 0, DAX1 inh-2 5.2* and ssDAF12 agonist -1.
Screening COc1cc(CNc2nc3ccccc3s2)cc(OC)c1OC returned hgDAF-12 ag -3, hcDAF-12 act 0, GAA850 FXN act 1, DAX1 inh-1 -1, DAX1 inh-2 1 and ssDAF12 agonist -1.

Screening data (PubChem)
